PLCg1 inh – blocks human PLC-gamma1 enzyme activity; P19174; purified PLC-gamma1, fluorogenic substrate, fluorescence; inhibition, % at 12.2 µM; 370,000 compounds, 0.84% hits; AID 720700; in the data active means inhibition above about 9.5%
ADAM10 inh – inhibits human ADAM10 | inhibition, % at 7 µM | O14672 | recombinant ADAM10, EDANS/DABCYL FRET peptide cleavage, 3 h | AID 720582 | 370,000 compounds, 0.62% hits;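 active means inhibition above a per-campaign cutoff equal to the mean of compounds falling between control-based bounds plus 3 SD, cut at about 20% in these data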
ADAM17 inh – ADAM17 inhibition, QFRET primary screen. P78536. recombinant ADAM17, EDANS/DABCYL FRET peptide cleavage. inhibition, % at 6.95 µM. 370,000 compounds, 0.83% hits. AID 720648;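 active means inhibition above the mean of compounds lying between control limits plus 3 SD, set per campaign, cut at about 8.5% in these data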
PLC-beta3 inh – PLC-beta3 (human) inhibition, primary screen | Q01970 | Purified PLC-beta3, fluorogenic substrate, fluorescence | inhibition, % at 12.2 µM | 370,000 compounds, 0.18% hits | AID 720704; in the data active means inhibition above about 11%
sPLA2-III inh – Blocks human group III sPLA2 activity; Q9NZ20; QFRET BODIPY PC-A2 liposome hydrolysis, fluorescence; inhibition, % at 12.2 µM; 370,000 compounds, 0.56% hits;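 active means inhibition above mean plus 3 SD of compounds lying within the high and low control bounds, cut at about 19% in these data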
Target sequence (Q9NZ20 whole entry, looked up): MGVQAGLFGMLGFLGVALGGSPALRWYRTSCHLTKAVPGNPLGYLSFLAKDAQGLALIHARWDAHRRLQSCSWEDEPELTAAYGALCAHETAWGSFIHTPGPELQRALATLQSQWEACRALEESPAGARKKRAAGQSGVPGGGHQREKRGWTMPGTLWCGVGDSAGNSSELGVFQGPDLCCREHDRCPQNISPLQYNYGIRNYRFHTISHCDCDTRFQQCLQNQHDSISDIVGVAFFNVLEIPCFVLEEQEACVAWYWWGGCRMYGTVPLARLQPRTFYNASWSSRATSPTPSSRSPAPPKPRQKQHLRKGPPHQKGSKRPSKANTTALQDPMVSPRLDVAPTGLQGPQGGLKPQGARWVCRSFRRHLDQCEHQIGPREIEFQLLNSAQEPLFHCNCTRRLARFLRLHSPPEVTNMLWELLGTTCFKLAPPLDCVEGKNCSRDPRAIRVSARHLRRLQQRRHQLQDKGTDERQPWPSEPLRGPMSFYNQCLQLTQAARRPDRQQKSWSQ
KLK7 zymogen act – proKLK7 (human) activation, primary screen; purified proKLK7, EDANS-DABCYL substrate fluorescence; 100% is mature enzyme control, 0% vehicle; P49862; activation, % at 7 µM; 370,000 compounds, 0.9% hits;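 active means activation above the mean of all tested compounds plus 3 SD, computed per campaign excluding outliers beyond control limits, cut at about 13% in these data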
KLK7 act conf – proKLK7 activation, confirmation. purified proKLK7, EDANS-DABCYL substrate fluorescence; scaled: vehicle 0, mature enzyme 100. AID 686949. 3,200 compounds, 68% hits. shares compounds with KLK7 zymogen act. activation, % at 7 µM;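 active means activation, as change over the incubation, above the mean of all tested compounds plus 3 SD, cut at about 13% in these data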
EDANS-DABCYL int – fluorescence interference counter-screen for KLK7 activators; shares compounds with KLK7 zymogen act; EDANS-DABCYL substrate fluorescence interference, no enzyme, 4 h; solvent 0%, active enzyme control 100%; activation, % at 7 µM; 3,200 compounds, 80% hits; AID 686952;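 active means activation above the all-compound mean plus 3 SD, ignoring values outside control-based bounds, cut at about 4.8% in these data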;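 further: value is the 4 h activation minus the activation read at time zero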
EDANS interf – EDANS fluorescence interference in dose response, no enzyme; EC50, µM; 250 compounds, 20% hits; shares compounds with KLK7 zymogen act; EDANS-DABCYL peptide fluorescence interference;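 active means compounds that raise the fluorescence signal in this interference counterscreen, with EC50 at or below 10 µM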;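 further: intact quenched peptide substrate alone read at 355 nm excitation and 520 nm emission; signal is fluorescence gain from T0 to T4 after four hours at room temperature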
Numbers stand for hits; – = inactive; · = no result given. Only some compounds are listed: those with a hit (about 3.4% of all), similar ones and a draw of the others.

SMILES | PLCg1 inh | ADAM10 inh | ADAM17 inh | PLC-beta3 inh | sPLA2-III inh | KLK7 zymogen act | KLK7 act conf | EDANS-DABCYL int | others
CCCCn1c(N)c(C(=O)OCCOC)c2nc3ccccc3nc21 | – | – | – | – | – | – | · | ·
COCC(C)OC(=O)c1c(N)n(Cc2ccco2)c2nc3ccccc3nc12 (configuration not stated) | – | – | – | – | – | – | · | ·
O=[N+]([O-])c1cc(S(=O)(=O)c2ccc(O)c([N+](=O)[O-])c2)ccc1O | 35.3 | – | – | – | – | – | · | ·
Nc1c(C(=O)NCc2ccco2)c2nc3ccccc3nc2n1CCN1CCOCC1 | – | – | – | – | – | 34.3 | – | –
O=C(O)c1cccc2c1NC(C(=O)O)C1CC(Sc3ccccc3[N+](=O)[O-])C(Cl)C21 (configuration not stated) | 19.1 | – | – | – | – | – | · | ·
C#CC1(O)CCC2C3CCC4=CC(=O)CCC4=C3C=CC21C (configuration not stated) | – | – | – | – | – | 14.0 | – | 10.7
COCCOC(=O)c1c(N)n(Cc2ccccc2)c2nc3ccccc3nc12 | – | – | – | – | – | 31.5 | – | –
CCOc1ccc(-c2cc(C)[n+](CCO)c(-c3ccc(OCC)cc3)c2)cc1 | – | – | – | – | – | 94.2 | 69.6 | 69.0
CN(C)c1ccc(/C=C2/C(=N\O)C3CCN2CC3)cc1 | – | – | – | – | – | 55.7 | 130.4 | 152.9
CN1C[C@H](CO)C=C2c3cccc4[nH]cc(c34)C[C@H]21 | – | – | – | – | – | 39.4 | 29.7 | 24.8 | EDANS interf=–
CCCN1CCC(NC2CCC(O)CC2)CC1 (configuration not stated) | – | – | – | – | – | – | · | ·
CC1=C[C@@H]2c3cccc4[nH]cc(c34)C[C@H]2N(C)C1 | – | – | – | – | – | – | · | ·
O=C(Cc1cc(=O)oc2cc(O)ccc12)NN=Cc1ccc(N(CCCl)CCCl)cc1 | – | – | – | – | – | 119.4 | 43.9 | 31.4 | EDANS interf=–
Oc1ccc(C2=CCNCC2)cc1O | – | – | – | – | – | – | · | ·
CC(C)OC(=O)c1c(N)n(CC2CCCO2)c2nc3ccccc3nc12 (configuration not stated) | – | – | – | – | – | 48.0 | 72.6 | 72.5
O=C(c1cc2c(s1)-c1ccccc1OC2)N1CCC2(CC1)OCCO2 | – | – | – | – | – | 50.3 | 62.7 | 74.9
COC(=O)[C@@H]1C[C@]2(C(=O)O)c3ccccc3N(OOSc3ccccc3)[C@@H]2N1C(=O)OC | – | – | – | – | – | – | · | ·
COC(=O)C1C(OC(=O)c2ccccc2)CC2CCC1[N+]2(C)C (configuration not stated) | – | – | – | – | – | – | · | ·
CCC12CCN(CC3(O)CC3)C(Cc3ccc(O)cc31)C2(C)C (configuration not stated) | – | – | – | – | – | – | · | ·
COC(=O)C1(N(C)c2ccccc2)CCN(Cc2ccccc2)CC1 | – | – | – | – | – | – | · | ·
COc1ccc2cc(C(=O)C3CCCN(C4CCOCC4)C3)ccc2c1 (configuration not stated) | – | – | – | – | – | 138.7 | – | 20.4
Cc1cc(=O)oc2cc3c(cc12)CCCN3 | – | – | – | – | – | 59.5 | 66.0 | 62.5
CC[n+]1c(/C=C/C=C/c2ccc(N(C)C)cc2)sc2ccccc21 | – | – | – | – | 37.1 | – | · | ·
COC(=O)C1=C(c2ccc(OCc3ccccc3)c(F)c2)C[C@@H]2CC[C@H]1N2C | 12.6 | – | – | – | – | – | · | ·
COc1ccc(-n2c(/C=C/c3ccc(O)cc3)nc3ccccc3c2=O)cc1 | – | – | – | – | – | – | · | ·
SMILES | PLCg1 inh | ADAM10 inh | ADAM17 inh | PLC-beta3 inh | sPLA2-III inh | KLK7 zymogen act | KLK7 act conf | EDANS-DABCYL int | others
CCOC(=O)c1c(NC(=O)c2c(N)n(CCCOC)c3nc4ccccc4nc23)sc2c1CCCC2 | – | – | – | – | – | – | · | ·
COc1ccc([N+](=O)[O-])cc1N=Cc1c(O)n(CCc2ccccc2)c(=O)n(C(C)C)c1=O | – | – | – | – | – | – | · | ·
c1cncc(-c2ccc3n2Cc2cnnn2-c2ccccc2-3)c1 | – | – | – | – | – | – | · | ·
CC1CN(CC(=O)c2ccccc2Cl)CC(C)O1 (configuration not stated) | – | – | – | – | – | 15.8 | – | –
COc1c(C)cc(C(=O)C2CCCN(C3CCOCC3)C2)cc1C (configuration not stated) | – | – | – | – | – | – | · | ·
COc1ccc(-c2cc(=Nc3ccccc3)c3cc(C)ccc3o2)cc1 | – | – | – | – | – | – | · | ·
C[CH2][Hg][S]c1ccccc1C(=O)O | – | – | – | – | – | – | · | ·
CC[C@@]1(O)C(=O)OCc2c1cc1n(c2=O)Cc2cc3c(NC(=O)CN)cccc3nc2-1 | – | – | – | – | – | 350.0 | 108.9 | 98.7
COc1cc(C)cc2oc(=O)c(CC(=O)N3C[C@H]4C[C@@H](C3)c3cccc(=O)n3C4)c(C)c12 | – | – | – | – | – | 21.6 | 15.3 | 16.8
Cc1cc(O)c2c(C)c(CC(=O)N3C[C@H]4C[C@@H](C3)c3cccc(=O)n3C4)c(=O)oc2c1 | – | – | – | – | – | – | · | ·
CCOCCCn1c(N)c(C(=O)Nc2sc3c(c2C(=O)OC)CCCC3)c2nc3ccccc3nc21 | – | – | – | – | – | 28.0 | – | –
O=[N+]([O-])c1cccc(O)c1 | – | – | – | – | – | – | · | ·
Cc1cc(OCC(=O)N2CCC(C(=O)O)CC2)c2c3c(c(=O)oc2c1)CCC3 | – | – | – | – | – | 18.8 | 12.9 | 15.8
COC(=O)C(C)Oc1cc(C)cc2oc(=O)c3c(c12)CCC3 (configuration not stated) | – | – | – | – | – | 16.5 | – | 12.3
COc1ccc(-c2cc(=NCCC(=O)O)c3cc(C)ccc3o2)cc1 | – | – | – | – | – | 85.5 | 68.5 | 72.8
COC(=O)C1C(c2ccc(F)cc2)CC2CCC1N2C (configuration not stated) | – | – | – | – | – | – | · | ·
O=c1[nH]c2cc(Cl)ccc2n1C1CCN(Cc2ccc(-c3nc4ccc(F)cc4nc3-c3ccccc3)cc2)CC1 | – | – | – | – | – | – | · | ·
CCOC(=O)c1c(N)n(Cc2ccco2)c2nc3ccccc3nc12 | – | – | – | – | – | 47.4 | 60.3 | 78.5
CCn1nc(/C=C/c2ccccc2)nc2c(=O)n(C)c(=O)nc1-2 | 42.6 | – | – | – | – | – | · | ·

Screening results from PubChem.
